# Only some compounds are listed: those with a hit (about 12% of all), similar ones and a draw of the others.
# HP1b binding inh: blocks HP1-beta chromodomain binding to methylated histone tails; P83916; AlphaScreen HP1-beta / biotin-H3K9me3 peptide binding; Potency, µM (series often up to 114 µM), inactives show top-dose activity change, negative = inhibition, most hits filed as inhibitors; 390,000 tested, 0.56% active; AID 540317; note: nearly all actives have a fitted effect of over 70% in size
#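 AlphaScreen: HP1-beta (50 nM) preformed 30 min with biotin-H3(1-18)K9me3 peptide (50 nM) in PBS pH 7.4, 0.01% Tween-20. Compound added for 30 min at RT, then streptavidin donor/nickel chelate acceptor beads (10 ug/mL) for 30 min.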
# Sfp inh: Sfp phosphopantetheinyl transferase inhibition. Q9F4F7. Biochemical Sfp PPTase activity, qHTS. Potency, µM, without a hit: largest response in the series, negative = inhibition, hits mostly inhibitors. 310,000 tested, 3.5% active. AID 1490;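 note: the enzyme is Sfp with the accession as filed and its product quenches rhodamine fluorescence; 0% = enzyme reaction without inhibitor and -100% = no enzyme wells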
#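 Fluorescence-quenching assay: 15 nM Sfp-PPTase preincubated 15 min at room temperature with compound, then 5 uM rhodamine-CoA and 12.5 uM BHQ-2-labelled YbbR peptide added. Fluorescence (ex 525/em 598 nm) read at start and after 30 min; difference gives rate.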
# BAZ2B block: inhibitors of human BAZ2B bromodomain; AID 504333; AlphaScreen BAZ2B-H3K14Ac peptide displacement; Q9UIF8; Potency, µM (highest dose often 114 µM), for the others: top-dose activity change, negative = inhibition, hits mostly inhibitors; 360,000 tested, 4.4% active; note: % is set by controls: 0 for no effect and ±100 for the full control effect; nearly all actives have a fitted effect of over 60% in size
#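 Multi-concentration screen (max 110 uM) measuring displacement of acetylated histone H3 peptide from BAZ2B by AlphaScreen, using 50 nM protein, 50 nM peptide and 10 ug/mL streptavidin donor plus Ni-chelate acceptor beads.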
# TDP1 inh: blocks human tyrosyl-DNA phosphodiesterase 1 | Q9NUW8 | recombinant TDP1, AlphaScreen DNA substrate cleavage | 350,000 tested, 0.28% active | Potency, µM (doses to about 130 µM), inactives show at the top dose activity change, negative = inhibition, usual class: inhibitors; note: % is set by controls: 0 for no effect and ±100 for the full control effect; nearly all actives have a fitted effect of over 40% in size
#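 AlphaScreen read-out: signal falls as enzyme removes the 3' tyrosine-FITC from a 5'-biotinylated DNA oligo (15 nM, 5 min, RT). Enzyme was E. coli-made recombinant Tdp1 at 1 nM, exposed to compound for 15 min beforehand; beads 10 ug/ml, 10 min.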
# G9a block: blocks human histone lysine methyltransferase G9a; Q96KQ7; G9a H3K9 monomethylation, AlphaScreen, 2 h; Potency, µM (titrated, usually from 102 µM), inactives show at the highest dose activity, negative = inhibition, actives largely listed as inhibitors; 350,000 tested, 8.8% active; AID 504332; note: % is set by controls: 0 for no effect and ±100 for the full control effect; nearly all actives have a fitted effect of over 75% in size
#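 Signal arises when biotinylated H3K9 peptide, once monomethylated, bridges streptavidin donor and antibody-captured acceptor beads. Enzyme at 20 nM was preincubated 15 min with test compounds; peptide 500 nM and SAM 20 uM then reacted for 2 h.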
# JMJD2A Tudor inh: blocks the human JMJD2A Tudor domain | AlphaScreen JMJD2A-Tudor / H3K4me3 peptide binding | Potency, µM (series often up to 114 µM), for the others: top-dose activity change, negative = inhibition, actives largely listed as inhibitors | 390,000 tested, 4.4% active | AID 504339; note: % is set by controls: 0 for no effect and ±100 for the full control effect; nearly all actives have a fitted effect of over 50% in size
# Target sequence (O75164 whole entry, looked up, the tested form may be a part): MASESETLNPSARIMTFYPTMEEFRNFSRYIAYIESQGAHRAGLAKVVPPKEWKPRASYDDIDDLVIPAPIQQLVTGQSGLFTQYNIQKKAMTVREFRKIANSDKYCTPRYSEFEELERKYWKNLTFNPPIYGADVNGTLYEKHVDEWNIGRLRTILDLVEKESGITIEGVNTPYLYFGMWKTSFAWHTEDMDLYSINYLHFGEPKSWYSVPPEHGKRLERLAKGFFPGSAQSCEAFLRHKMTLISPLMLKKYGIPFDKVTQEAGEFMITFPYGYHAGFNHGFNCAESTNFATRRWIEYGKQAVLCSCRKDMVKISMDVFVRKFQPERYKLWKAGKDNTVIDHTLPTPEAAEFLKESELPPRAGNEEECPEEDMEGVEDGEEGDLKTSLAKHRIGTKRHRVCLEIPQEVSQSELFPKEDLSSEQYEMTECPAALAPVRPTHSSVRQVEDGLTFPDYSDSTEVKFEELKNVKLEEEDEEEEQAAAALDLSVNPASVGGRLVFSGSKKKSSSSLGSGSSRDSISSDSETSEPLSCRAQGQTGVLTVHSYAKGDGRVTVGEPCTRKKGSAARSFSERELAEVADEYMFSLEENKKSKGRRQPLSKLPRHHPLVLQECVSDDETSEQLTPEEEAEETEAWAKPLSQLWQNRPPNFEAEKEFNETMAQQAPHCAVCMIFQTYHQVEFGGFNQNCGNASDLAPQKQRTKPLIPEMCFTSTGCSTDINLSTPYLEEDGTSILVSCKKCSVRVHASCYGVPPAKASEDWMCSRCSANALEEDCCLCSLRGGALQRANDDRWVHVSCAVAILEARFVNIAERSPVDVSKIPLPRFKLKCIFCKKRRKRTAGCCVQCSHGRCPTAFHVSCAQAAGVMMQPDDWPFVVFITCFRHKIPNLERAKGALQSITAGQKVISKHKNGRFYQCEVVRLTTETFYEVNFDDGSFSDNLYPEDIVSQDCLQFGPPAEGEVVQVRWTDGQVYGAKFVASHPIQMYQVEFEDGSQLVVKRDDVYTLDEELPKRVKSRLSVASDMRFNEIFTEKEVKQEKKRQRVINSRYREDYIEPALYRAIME
# Numbers without * were called inactive; ? = inconclusive; nt = no result shown; ! = not active in a repeat; [ ] = another dose, or the depositor's remark. Calls come from the whole dose curve; as a rule, active = well fitted curve in the direction sought with a large enough effect; inconclusive = small, poorly fitted or top-dose-only effect, or another doubt; inactive = no such curve, though single readings can be large; an effect the other way counts as inactive or inconclusive. Potency is the fitted concentration of half-maximal effect.
SMILES,HP1b binding inh,Sfp inh,BAZ2B block,TDP1 inh,G9a block,JMJD2A Tudor inh
CCC(C)Nc1sc(S(=O)(=O)CC)nc1S(=O)(=O)c1ccc(C)cc1 (centres undefined),37%,nt,-1%,5%,-2%[59 µM],-11%
O=C(Oc1ccccc1F)c1nc(SCc2ccccc2F)ncc1Cl,55%,nt,34%,-2%,-3%[59 µM],7%
Cc1ccc(-c2nc(C=Nc3ccccc3)c(O)o2)cc1,22%,0%,15%,0%,-8%,-14%
O=S(=O)(Cc1ccccc1)N1CCC(N2CCN(c3ccccc3)CC2)CC1,0%,-6%,3%,2%,?,-21%
CC(=O)Nc1ccc(SCCN2CCN(CC(C)C)CCC2=O)cc1,38%,45µM*,nt,10%,nt,-10%
O=C(Cc1ccc(Br)cc1)NCc1ccccc1,54%,13%,16%,nt,nt,6%
CN1c2ccccc2N(C)C1(C)c1cccc2ccccc12,?,?,?,3%,1.4µM*,45µM*
CC(Sc1ccccc1)C(=O)NCCc1ccccc1 (centres undefined),46%,18%,1%,nt,83%,18%
C=CCOC(=O)C(=O)/C=C/c1csc2ccccc12,-26%,40µM*,?,3%,?,?
Cc1ccc(-n2c(-c3cnccn3)n[nH]c2=S)cc1,36%,56µM*,79µM*,nt,7.9µM*,8.9µM*
Cc1cccc(N=Cc2c(O)cc(C)oc2=O)c1,5%,12%,12%,5%,?,-7%
CCOC(=O)C1CCN(Cc2cc(=O)oc3cc(C)ccc23)CC1,38%,12%,0%,nt,-5%,-10%
Cc1cc(C(=O)OCC(=O)N2CCOCC2)c(C)n1-c1ccccc1,7%,nt,nt,3%,nt,-7%
Cc1cc(C)c2nc(NNC(=O)c3ccc(S(=O)(=O)N4CCCCC4)cc3)sc2c1,9%,?,?,9%,25µM*,?
CC(=O)Nc1ccc(-c2nnc(SCC(=O)Nc3ccc4c(c3)oc3ccccc34)n2C)cc1,44%,-3%,1%[57.1 µM],3%,32%[0.501 µM],100µM*
COc1ccc2c(c1)c1nnc(SC(C)C)nc1n2C,25%,nt,nt,nt,nt,-26%
CC(=O)N1N=C(c2cccs2)CC1c1ccco1 (centres undefined),19%,13%,-2%,-1%,0%,-10%
Cn1c(C(=O)N2CCCC(C(=O)NCc3ccc4c(c3)OCO4)C2)cc2sccc21 (centres undefined),10%,4%,?,6%,50µM*,-13%
CCOc1ccc(CN2C(=O)c3ccccc3Sc3ccc(C(=O)NCCCN4CCOCC4)cc32)cc1,-4%,-27%,79µM*,6%,-37%[59 µM],-33%
CN1CCN(CCCNC(=O)c2ccc(/C=C3\Sc4ccccc4N(Cc4ccc(F)cc4)C3=O)cc2)CC1,-15%,45µM*,?,5%,?,?
Cc1ccccc1CCNC(=O)c1ccc2c(c1)c(C)c(C)n2C,-10%,nt,?,11%,?,?
NC(=O)c1sc2nc3c(c(-c4ccco4)c2c1N)CCC3,0%,10µM*,?,6%,?,79µM*
Cc1ccc(N=C2C(=S)N(c3ccc(C)cc3)C(=N)N2/N=C/c2ccc(Cl)cc2)cc1,3.5µM*,40µM*,?,2%,?,?
Cc1ccccc1NC(=O)Cc1nnc(SCC(=O)NC2=NCCS2)n1C,-8%,7%,-2%,nt,?,25µM*
CCN1CCN(S(=O)(=O)c2ccc(S(=O)(=O)NC3CC3)cc2)CC1,27%,2%,-14%,nt,50µM*,-5%
SMILES,HP1b binding inh,Sfp inh,BAZ2B block,TDP1 inh,G9a block,JMJD2A Tudor inh
CN(C)C(=S)Nc1ccc(S(=O)(=O)N2CCCCC2)cc1,9%,16%,-1%,4%,32%[59 µM],-12%
COC(=O)c1ccc(CN2CCCCC2)cc1,37%,7%,0%,1%,nt,8%
Cc1ccc(CNC(=O)c2cc(S(=O)(=O)N3CCCC(C)C3)cn2C)cc1 (centres undefined),21%[57 µM],nt,-15%,8%,-6%[59 µM],-22%
O=c1[nH]c2c(s1)C(c1ccc(O)cc1)C1C3CCC(C3)C1S2 (centres undefined),-20%,50µM*,?,10%,?,-35%
O=c1/c(=C/c2ccco2)sc2n1CN(c1cccc(Br)c1)CN=2,?,2%,?,4%,-40%[12.7 µM],?
CCSc1nnc(SCC(=O)N2CCN(C(=O)c3ccco3)CC2)s1,25%,-4%,-19%,8%,-18%,-6%
CCOc1ccc(CN2CCN(S(=O)(=O)c3ccc(Cl)cc3)CC2)cc1,-32%,nt,-1%,?,2.2µM*,?
N#Cc1ccccc1NC(=O)C(=O)NCCc1csc2nc(-c3cccc(F)c3)nn12,9%[57 µM],nt,-3%,-4%,14%[59 µM],-19%
Oc1cccc(/C=N/N2CCN(c3ccccn3)CC2)c1,17%,5%,-27%,4%,nt,-17%
Cc1c(C(=O)NN)sc(-c2ccccc2)c1C#N,70%,12%,nt,7%,-5%,-3%
CCOc1ccc(-n2c(SCC(=O)NCC3CCCO3)nc3c([nH]c4ccccc43)c2=O)cc1 (centres undefined),8%[57 µM],nt,3%,4%,2%[59 µM],-3%
Oc1c(Br)cc(Br)cc1/C=N/c1nccs1,20%,nt,?,1%,1.6µM*,-23%
FC(F)(F)c1cc(CN2CCCC3(CCNCC3)C2)cc(C(F)(F)F)c1,nt,-3%,nt,nt,14%[12.7 µM],nt
CN(C)S(=O)(=O)N(CC(=O)Nc1ccc(S(=O)(=O)N2CCCC2)cc1)c1ccccc1,16%,2%,-16%,3%,-7%,-15%
Cc1ccc(OCC(=O)Nc2ccccc2C(=O)OCc2cc(=O)n3nc(C4CC4)sc3n2)cc1,27%,nt,-10%,-4%,-2%[12.7 µM],3%
CC1(C(=O)CSc2nc3ccccc3s2)CCC(=O)O1 (centres undefined),37%,?,?,3%,2%[12.7 µM],40µM*
Cn1c2ccc(F)cc2c2nnc(SCCN3CCOCC3)nc21,52%,?,-1%,nt,50µM*,0%
CN(C)c1ccc(CN2CCC(C(N)=O)CC2)cc1,-5%,19%,22µM*,-6%,14µM*,22µM*
COc1ccc(Cl)cc1-c1n[nH]c(=S)n1C,22%,-2%,24%,9%,7.9µM*,6.3µM*
CCn1c(C)c(C)c2cc(C(=O)NCCc3ccco3)ccc21,-11%,-6%,?,13%,50µM*,?
O=C(Nc1cc(Cl)ccc1-n1cncn1)c1ccc([N+](=O)[O-])o1,-13%,nt,-32%,2%[0.505 µM],50µM*,-30%
CS(=O)(=O)N(CC(=O)N1CCN(Cc2ccc3c(c2)OCO3)CC1)Cc1ccc(Cl)cc1,7%,-3%,56µM*,0%,?,-27%

# Screening results: PubChem BioAssay, National Center for Advancing Translational Sciences (NCATS)
